Compound activity deposited in PubChem BioAssay by several laboratories.
Cav32 inh: Cav3.2 calcium influx blockers – cell-based, Fluo-4 calcium fluorescence, FDSS, MLSMR library, primary screen; 100,000 tested, 4% active; B-score at 10 µM; Cav3.2-expressing cells; hits give low values; Voltage-dependent T-type calcium channel subunit alpha-1H (Homo sapiens), O95180;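 active means single-dose well whose peak fluorescence ratio is a statistical outlier from its plate by either plate-standardised score or position-corrected B-score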
Target sequence (O95180 whole entry, looked up): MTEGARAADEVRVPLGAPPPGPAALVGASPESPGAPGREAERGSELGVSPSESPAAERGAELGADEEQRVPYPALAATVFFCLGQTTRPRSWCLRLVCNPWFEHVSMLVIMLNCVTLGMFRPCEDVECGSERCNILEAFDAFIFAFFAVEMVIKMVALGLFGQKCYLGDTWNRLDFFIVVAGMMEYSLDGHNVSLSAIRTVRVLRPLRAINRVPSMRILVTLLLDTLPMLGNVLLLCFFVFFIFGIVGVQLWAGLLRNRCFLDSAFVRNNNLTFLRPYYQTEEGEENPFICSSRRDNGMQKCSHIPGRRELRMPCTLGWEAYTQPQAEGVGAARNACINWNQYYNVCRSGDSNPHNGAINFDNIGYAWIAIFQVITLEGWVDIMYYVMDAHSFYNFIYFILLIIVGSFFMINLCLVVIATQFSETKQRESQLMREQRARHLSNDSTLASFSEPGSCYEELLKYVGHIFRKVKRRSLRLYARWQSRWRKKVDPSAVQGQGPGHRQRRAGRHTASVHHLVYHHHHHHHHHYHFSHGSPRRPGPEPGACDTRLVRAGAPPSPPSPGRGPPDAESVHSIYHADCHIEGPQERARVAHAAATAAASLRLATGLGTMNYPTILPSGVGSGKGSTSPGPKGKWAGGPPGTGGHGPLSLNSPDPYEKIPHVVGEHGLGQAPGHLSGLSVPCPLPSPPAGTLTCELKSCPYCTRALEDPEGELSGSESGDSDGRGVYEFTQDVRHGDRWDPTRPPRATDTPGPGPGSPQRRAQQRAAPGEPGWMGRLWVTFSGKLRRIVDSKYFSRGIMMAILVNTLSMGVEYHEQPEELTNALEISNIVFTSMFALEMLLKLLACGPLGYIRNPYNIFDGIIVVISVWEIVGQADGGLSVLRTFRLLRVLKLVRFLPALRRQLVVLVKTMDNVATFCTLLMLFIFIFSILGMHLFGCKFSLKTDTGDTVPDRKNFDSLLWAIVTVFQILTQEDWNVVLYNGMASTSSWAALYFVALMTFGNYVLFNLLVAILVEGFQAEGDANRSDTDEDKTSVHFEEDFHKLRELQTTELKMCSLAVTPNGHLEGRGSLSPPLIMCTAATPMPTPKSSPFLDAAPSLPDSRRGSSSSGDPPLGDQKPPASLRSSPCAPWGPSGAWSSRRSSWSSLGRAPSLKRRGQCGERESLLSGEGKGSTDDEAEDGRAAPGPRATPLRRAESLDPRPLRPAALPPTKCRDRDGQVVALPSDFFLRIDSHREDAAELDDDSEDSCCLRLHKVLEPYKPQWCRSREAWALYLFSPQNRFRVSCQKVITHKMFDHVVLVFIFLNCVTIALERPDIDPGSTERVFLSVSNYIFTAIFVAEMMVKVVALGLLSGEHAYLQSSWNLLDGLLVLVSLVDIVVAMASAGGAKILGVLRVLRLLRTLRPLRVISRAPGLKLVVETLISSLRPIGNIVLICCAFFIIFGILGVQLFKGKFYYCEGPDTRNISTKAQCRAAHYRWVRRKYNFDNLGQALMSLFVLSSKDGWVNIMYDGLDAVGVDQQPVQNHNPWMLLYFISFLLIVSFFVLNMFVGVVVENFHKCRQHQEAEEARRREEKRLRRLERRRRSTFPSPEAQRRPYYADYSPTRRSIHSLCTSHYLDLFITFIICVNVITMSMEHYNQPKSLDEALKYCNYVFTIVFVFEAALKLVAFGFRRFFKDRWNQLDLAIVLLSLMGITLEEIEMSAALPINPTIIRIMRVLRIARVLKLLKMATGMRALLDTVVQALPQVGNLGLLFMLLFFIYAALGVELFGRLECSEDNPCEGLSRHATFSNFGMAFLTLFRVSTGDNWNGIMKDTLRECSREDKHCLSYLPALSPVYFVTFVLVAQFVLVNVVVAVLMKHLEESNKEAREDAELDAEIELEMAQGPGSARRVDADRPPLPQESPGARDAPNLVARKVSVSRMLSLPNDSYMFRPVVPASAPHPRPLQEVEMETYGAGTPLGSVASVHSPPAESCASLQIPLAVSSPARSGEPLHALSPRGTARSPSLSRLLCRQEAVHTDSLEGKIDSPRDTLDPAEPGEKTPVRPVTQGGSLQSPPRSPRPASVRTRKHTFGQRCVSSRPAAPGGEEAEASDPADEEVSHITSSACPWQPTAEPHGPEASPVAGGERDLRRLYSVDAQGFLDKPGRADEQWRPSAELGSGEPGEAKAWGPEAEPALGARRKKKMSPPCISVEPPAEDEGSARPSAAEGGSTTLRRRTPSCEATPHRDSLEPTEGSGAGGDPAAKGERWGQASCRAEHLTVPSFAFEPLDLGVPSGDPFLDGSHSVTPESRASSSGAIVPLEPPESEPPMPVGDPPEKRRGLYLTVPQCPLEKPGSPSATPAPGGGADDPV
CYP2C19 inhib: blockers of cytochrome P450 2C19 activity – biochemical, luminescence, ADME assay, primary screen; P33261; CYP2C19 Supersomes, luciferin-H EGE luminescence, 30 min; inhibition, % at 5 µM; 96,000 tested, 21% active; AID 778, 2007;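 active means CYP2C19 inhibition above a set limit at 5 µM in the primary screen, cut at about 50% in these data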
CYP2C19 act: human CYP2C19 activators, primary screen, biochemical, luminescence; 96,000 tested, under 10 active; activation factor at 5 µM; recombinant CYP2C19, luciferin-H EGE luminescence; hits give high values; 0 = fully inhibited enzyme, 1 = untreated enzyme;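 active means activation factor of at least 2 at 5 µM in the primary screen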
CYP2C9 act: human CYP2C9 activators, primary screen, biochemical, luminescence; Cytochrome P450 2C9 (Homo sapiens), P11712; recombinant CYP2C9, luciferin-H conversion; hits give high values; factor 1 = untreated enzyme, 0 = blocked; activation factor at 5 µM; 96,000 tested, 1.4% active;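 active means activation factor of 2 or more for CYP2C9 at a 5 µM dose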
CYP2C9 inhib: blockers of cytochrome P450 2C9 activity – biochemical, luminescence, ADME assay, primary screen; 96,000 tested, 20% active; P11712; CYP2C9 Supersomes, luciferin-H conversion; inhibition, % at 5 µM;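 active means blocking of liver enzyme CYP2C9 beyond about 50% at 5 µM, limit read from the data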
A number is an active result; . = inactive; / = no result given. Hits are enriched below; roughly 27% of the tested compounds scored in any of these assays.

SMILES	Cav32 inh	CYP2C19 inhib	CYP2C19 act	CYP2C9 act	CYP2C9 inhib
COCCn1c(SCC(=O)NCc2ccco2)nnc1-c1c[nH]c2ccccc12	.	.	.	.	.
COc1cccc(S(=O)(=O)Nc2ccc(C(=O)N3CCN(C(=O)c4ccco4)CC3)cc2)c1	.	/	/	/	/
COC(=O)c1ccc(CSc2nc3ccc(C)cc3[nH]2)o1	.	93	.	.	83
Cc1oc2c(c(=O)c1C)C(=O)CC(c1ccccc1)C2 (stereo unspecified)	.	.	.	.	.
O=C(Nc1ccc2c(c1)OCO2)N1CCN(C(=O)C2CCCO2)CC1 (stereo unspecified)	.	/	/	/	/
Cc1oc(-c2ccc(Cl)cc2)nc1CSCC(=O)NCCCN1CCOCC1	.	.	.	.	.
CC(C)Cc1nc(N2CCN(C(=O)C(C)C)CC2)c(C#N)c2c1CCC2	-5.7	84	.	.	81
O=C(c1oc2ccccc2c1CSCc1ccccc1)N1CCN(c2ncccn2)CC1	.	62	.	.	80
O=S(=O)(CCSc1nc2ccccc2s1)c1nc2ccccc2s1	.	.	.	.	73.8
Cc1cc(C)nc(/N=C(/NC(=O)Nc2cccc(Cl)c2)Nc2ccccc2)n1	.	.	.	.	.
O=C(O)CSc1nc2ccc(Cl)cc2[nH]1	.	.	.	.	.
COc1ccc(C)cc1S(=O)(=O)N(C)CC(=O)NCc1ccco1	.	.	.	.	51
CSc1cccc(NC(=O)Nc2ccccc2)c1	.	.	.	.	.
CCOC(=O)c1cnc2c(-c3ccccc3)cnn2c1N	.	63	.	.	57
CCN1CCN(Cc2nc3c(c(=O)n(C)c(=O)n3C)n2Cc2cccc3ccccc23)CC1	.	.	.	.	.
O=S(=O)(Nc1ccncc1)c1ccccc1	.	.	.	.	.
O=C(CSc1ccc2nnc(-c3ccccn3)n2n1)Nc1ccc2c(c1)OCCO2	.	.	.	.	65.5
N#Cc1c(NC(=O)Cn2cnc3ccccc3c2=O)oc(-c2ccccc2)c1-c1ccccc1	-10	.	.	.	83
O=C(Nc1cc2c(cc1Br)OCCO2)c1ccco1	.	/	/	/	/
O=C1c2ccccc2C(=O)N1CCSc1nncs1	.	.	.	.	.
O=C(CSCc1ccc(Br)cc1)N1CCOCC1	.	94	.	.	.
CCOC(=O)C1=C(C)N=C2SCCC(=O)N2C1c1ccc(C(=O)OC)cc1 (stereo unspecified)	.	68	.	.	.
O/N=C/c1ccc(OCC(O)COc2ccc(/C=N/O)cc2)cc1	.	.	.	.	.
CC1=C(C(N)=O)C(c2ccccc2F)NC(=O)N1 (stereo unspecified)	.	.	.	.	53
CCCN(CC1CC1)C(=O)CSc1nnc(-c2cc(-c3cccs3)nc3ccccc23)o1	.	.	.	.	55
SMILES	Cav32 inh	CYP2C19 inhib	CYP2C19 act	CYP2C9 act	CYP2C9 inhib
O=S(=O)(c1ccccc1C(F)(F)F)N1CCOCC1	.	.	.	.	.
COc1ccc2c(CC(=O)OCC(=O)N3CCc4ccccc43)coc2c1	.	.	.	.	.
CCc1ccc(/C=N/Nc2nn[nH]n2)cc1	.	/	/	/	/
OCc1nc2ccccc2n1C/C=C/c1ccccc1	.	92	.	.	60
COC(=O)c1ccccc1NC(=O)C12CCC(C)(C(=O)O1)C2(C)C (stereo unspecified)	.	57.1	.	.	.
Cc1c(Br)c([N+](=O)[O-])nn1C(C)C(=O)NCc1cccnc1 (stereo unspecified)	.	76.2	.	.	56.8
CSc1ccc(CNc2ccc(C)cc2)cc1	.	87	.	.	.
COCCCNC(=O)C1CCC(=O)N1Cc1ccccc1Cl (stereo unspecified)	.	.	.	.	.
COc1c(Cl)ccc(Cl)c1C(=O)OCC(=O)O	.	.	.	.	.
CC(Sc1ccccc1)C(=O)Nc1ccc(S(=O)(=O)N2CCOCC2)cc1 (stereo unspecified)	.	.	.	.	.
Cc1cc(C(=O)NCc2cccs2)cs1	.	73	.	.	.
O=C(NC1CCCC1)C(c1ccccc1)N(C(=O)c1ccco1)C1CCCC1 (stereo unspecified)	.	/	/	/	/
COc1ccc(-c2cc3ccccc3s2)cc1[C@H]1[C@H]2C=CC[C@@H](C)[C@@H]2C(=O)N1Cc1ccccc1	.	/	/	/	/
Cc1ccc(NC2=NCC(=O)N2c2ccc3c(c2)OCCO3)c(C)c1	.	/	/	/	/
CN(C)C(=O)c1ccc(NC(=O)c2cncc(Br)c2)cc1	.	/	/	/	/
CC1CC(C)(C)N2C(=O)C3(Nc4ccccc4S3)c3cccc1c32 (stereo unspecified)	-4.7	52	.	.	.
CC(C)NC(=O)CN(CCc1ccccc1)S(C)(=O)=O	.	82	.	.	.
COc1ccc(-c2nc(CCNS(=O)(=O)c3ccc4c(c3)OCCO4)cs2)cc1	.	98.4	.	.	79.5
CCN(CC)S(=O)(=O)c1ccc(NC(=O)COC(=O)c2ccc(Br)o2)cc1	-4.7	.	.	.	67
CN1CCc2c(sc3ncn4nc(-c5ccccc5O)nc4c23)C1	/	.	.	.	.
COc1ccc(OC)c(NC(=O)Nc2ccccc2C)c1	.	67	.	.	.
O=C(Nc1ccc2nc3n(c(=O)c2c1)CCCCC3)c1ccccn1	.	.	.	.	53
CC(C)CC1C(C#N)=C(N)Oc2n[nH]c(-c3ccccc3)c21 (stereo unspecified)	.	/	/	/	/
Cc1ccc2nc(C)cc(Nc3ccc4c(c3)OCCO4)c2c1	.	.	.	.	68
C=CCNC(=O)CCCOc1ccc(C)cc1	.	72.6	.	.	59.7
SMILES	Cav32 inh	CYP2C19 inhib	CYP2C19 act	CYP2C9 act	CYP2C9 inhib
CC(=O)c1cccc(NC(=O)Oc2ccccc2)c1	/	.	.	.	.
CCOCCCNc1nc2c(c(=O)[nH]c(=O)n2C)n1CCCc1ccccc1	.	.	.	.	.
CCCCOc1ccc(C(=O)Nc2ccncc2)cc1	.	99	.	.	99
CC(C)c1[nH]nc2c1C(C(C)C)C(C#N)=C(N)O2 (stereo unspecified)	.	58.7	.	.	.
Cc1ccc(CN(c2ccc(C(=O)Nc3cccnc3)cc2)S(C)(=O)=O)cc1	.	90.6	.	.	73.8
C=CCOC(=O)CN1C(=O)c2ccccc2C1=O	.	61	.	.	.
CCN(CCNC(=O)Cn1c(=O)sc2ccccc21)c1ccccc1	.	68	.	.	.
COc1ccc(N2CCC(CNC(=O)Nc3ccc(OC)cc3OC)C2)cc1 (stereo unspecified)	/	62	.	.	.
O=C(CSC(=S)N1CCCCC1)Nc1nc(-c2ccccc2)c(-c2ccccc2)o1	-4	.	.	.	.
